This passage reports growth results from PubChem BioAssay (NCI).

Molecules are shown by their SMILES. The panel holds about 83,000 compounds, 20% with a hit somewhere; the sample as a whole holds those more often.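 Step 1: grow cells in 96-well plates. Step 2: add test compound at a single concentration. Step 3: incubate 48 h. Step 4: record percent growth.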 Unmarked numbers belong to inactive results. Activity calls are given as the source filed them. Rule for the calls: active = growth percent below 10; inactive = the rest.

Experiment in all cases: NCI-60 one-dose screen, 48 h (100 = growth as untreated, 0 = no growth, -100 = all killed)
What all share (conditions): 10 µM unless noted

The subject of assay [1] is NCI-H226 lung.
For assay [2], the system named is NCI-H322M lung.
The test system of assay [3] is HOP-62 NSCLC.
For assay [4], the system named is NCI-H460 lung.
Assay [5] concerns NCI-H522 lung.
Assay [6] concerns A549/ATCC NSCLC.
For assay [7], the system named is 786-0 renal.
The subject of assay [8] is COLO 205 colon.
In assay [9] the test system is DU-145 prostate.
In assay [10] the test system is K-562 leukemia.
Assay [11] deals with MALME-3M melanoma.
In assay [12] the test system is MDA-MB-231 breast.
The subject of assay [13] is RXF 393 renal.
The test system of assay [14] is SF-268 CNS.
Assay [15] has as its system SF-295 CNS.
The subject of assay [16] is SF-539 CNS.
The test system of assay [17] is M14 melanoma.
Assay [18] deals with HCT-15 colon.
In assay [19] the test system is UACC-257 melanoma.

`N#Cc1cnc2cc(OC[C@H](O)CO)c(NC(=O)CC3CSSC3)cc2c1Nc1ccc(OCc2cccc(F)c2)c(Cl)c1`: the growth in assay [1] was -62.3% (active); in assay [2], -85.4% (active); in [3], -60.8% (active); in [4] it was -70.7% (active); in assay [5], -68.3% (active); in assay [6], -69.3% (active). The growth in assay [7] was -63.2% (active); in [8], -79.4% (active); in assay [9], -93.5% (active); in assay [10] it was -100% (active); in assay [11], -67% (active); in [12] it was -54.9% (active). The growth in assay [13] is -86.1% (active); in assay [14], -56.3% (active); in [15] it was -82.1% (active); in assay [16] it was -85.8% (active); in assay [17], -66.8% (active); in [18] it was 27.3%.
As for `CCC(CC)NCCCCCNc1cc(OC)cc2cccnc12`, the growth in assay [1] was 96.6%; in assay [2], 120%; in assay [3], 84.6%; in [4], 105%; in assay [5] it was 97.7%; in assay [6] it was 96.1%. For the same compound, the growth was 95% in assay [7]; 82.7% in assay [8]; 102% in [9]; 85.1% in [10]; 119% in assay [11]; 83.9% in assay [12]. In addition, the growth is 88.1% in assay [13]; 85.3% in [14]; 113% in assay [15]; 92% in assay [16]; 101% in [19]; 92.6% in assay [18].
Turning to `COc1cc2c(cc1OCCCOc1ccc(-c3cc4ccccc4c4ccccc34)cc1)N=C[C@@H]1CCCN1C2=O`, the growth is -78.7% (active) in assay [1]; -69.4% (active) in [2]; -45% (active) in [3]; -45.2% (active) in assay [4]; -43.9% (active) in [5]; -17.4% (active) in [6]. Besides, the growth was -79.9% (active) in assay [7]; -0.637% (active) in assay [8]; -35.6% (active) in assay [9]; 10.5% in [10]; -57.9% (active) in assay [11]; -71.2% (active) in assay [12]. Besides, the growth is -49.6% (active) in assay [13]; -61.2% (active) in assay [14]; -64.6% (active) in assay [15]; -57.6% (active) in assay [16]; -34.2% (active) in [17]; -64% (active) in [18].
With `CO[C@H]1/C=C/O[C@@]2(C)Oc3c(C)c(O)c4c(O)c(c(/C=N/N5CCN(C)CC5)c(O)c4c3C2=O)NC(=O)/C(C)=C\C=C\C(C)[C@H](O)[C@@H](C)[C@@H](O)[C@@H](C)[C@@H](OC(C)=O)[C@@H]1C` (some centres undefined), the growth was 84.5% in [1]; 112% in assay [2]; 99.4% in assay [3]; 103% in [4]; 105% in [5]; 97.1% in assay [6]. The growth in assay [7] is 96.6%; in assay [8] it was 103%; in [9], 104%; in [10], 100%; in assay [11], 105%; in [12], 98.5%. Further, the growth in [13] is 104%; in [14], 109%; in assay [15], 98.8%; in assay [19] it was 103%; in assay [17] it was 102%; in assay [18], 87.7%.
On to `CCOc1nc(-c2ccccc2)cc2c(O)c(C(=O)n3nc(C)cc3C)[nH]c(=O)c12`, for which the growth was 91.8% in assay [1]; 103% in assay [2]; 105% in assay [3]; 107% in [4]; 104% in assay [5]; 102% in assay [6]. In addition, the growth in assay [7] is 100%; in assay [8] it was 108%; in assay [9] it was 111%; in assay [10], 86.7%; in [11], 102%; in [12], 112%. Further, the growth in [14] was 99%; in [15] it was 101%; in [16] it was 101%; in assay [19], 112%; in [17] it was 102%; in assay [18], 100%.
Consider `COc1cccc2c1O/C(=C\c1c([N+](=O)[O-])ncn1C)C2=O`, for which the growth in assay [1] is 96.9%; in [2] it was 84.7%; in assay [3] it was 105%; in assay [4], 109%; in assay [5] it was 84.3%; in assay [6], 99.8%. Moreover, the growth in [7] was 96.1%; in assay [8], 109%; in [9], 102%; in [10] it was 89.9%; in assay [11], 92.4%; in [12], 119%. The growth in assay [13] is 113%; in assay [14], 98.3%; in assay [15], 98.2%; in assay [16], 100%; in assay [19], 93.5%; in assay [17], 103%. Further, the growth in [18] is 91.4%.
